ADAM17 inh = inhibitors of human ADAM17; P78536; recombinant ADAM17, EDANS/DABCYL FRET peptide cleavage; inhibition, % at 6.95 µM; hit rate 0.83% among 370,000;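 active means inhibition above the mean of compounds lying between control limits plus 3 SD, set per campaign, cut at about 8.5% in these data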;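 further: 0% = DMSO-only wells as the low control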
proKLK7 act = proKLK7 (human) activation, primary screen; activation, % at 7 µM; P49862; purified proKLK7, EDANS-DABCYL substrate fluorescence; 100% is mature enzyme control, 0% vehicle; hit rate 0.9% among 370,000;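 active means activation above the mean of all tested compounds plus 3 SD, computed per campaign excluding outliers beyond control limits, cut at about 13% in these data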
Target sequence (P49862 whole entry, looked up): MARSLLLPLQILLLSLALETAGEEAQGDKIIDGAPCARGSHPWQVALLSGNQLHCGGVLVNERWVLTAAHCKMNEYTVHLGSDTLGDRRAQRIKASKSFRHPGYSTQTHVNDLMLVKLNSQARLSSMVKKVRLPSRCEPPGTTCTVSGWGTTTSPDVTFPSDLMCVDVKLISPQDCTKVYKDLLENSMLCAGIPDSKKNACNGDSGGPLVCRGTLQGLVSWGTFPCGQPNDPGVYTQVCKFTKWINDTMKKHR
GRIN3A LBD mod = modulates the human NR3A ligand-binding domain; NR3A LBD differential scanning fluorimetry, Tm shift; 0% = protein alone, 100% = glycine-bound protein; Tm shift relative to glycine control, % at 25 µM; hit rate 2.5% among 340,000; AID 1259313;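 active means melting temperature shift of at least 10% of the positive control shift, at one fixed dose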
FAS-TE inh = inhibitors of human fatty acid synthase thioesterase domain; hit rate 0.67% among 360,000; AID 602261; inhibition, % at 15 µM; recombinant FAS-TE, OMFH fluorogenic substrate, fluorescence endpoint; P49327;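 active means compounds whose normalised, plate-corrected inhibition of enzyme fluorescence in the single-dose primary screen is 50% or more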;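 further: 0% = DMSO with enzyme and 100% = substrate without enzyme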
ADAM10 inh = inhibits human ADAM10 | O14672 | recombinant ADAM10, EDANS/DABCYL FRET peptide cleavage, 3 h | inhibition, % at 7 µM | hit rate 0.62% among 370,000 | AID 720582;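 active means inhibition above a per-campaign cutoff equal to the mean of compounds falling between control-based bounds plus 3 SD, cut at about 20% in these data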;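 further: 0% = DMSO wells while the 100% control is not disclosed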
Starred values were filed as active, the others as inactive; . = no result shown. Compounds with a hit are over-represented: about 4.6% of the library has one in this group of screens.

SMILES	ADAM17 inh	proKLK7 act	GRIN3A LBD mod	FAS-TE inh	ADAM10 inh
Cc1noc2ncnc(Sc3ccc(Cl)cc3)c12	-2.2	-0.3	10.0*	22.9	1.1
COc1ccc(OC)c(S(=O)(=O)n2nc(-c3ccccc3)cc2N)c1	3.0	0.0	21.9*	5.3	-6.3
O=C(NCCc1ccccc1)OCc1cn(Cc2cc(F)ccc2F)nn1	-5.4	0.2	.	.	-1.9
Cc1ccc(NC(=O)c2ccccc2NS(=O)(=O)c2ccc(Cl)s2)cc1	2.5	0.2	25.9*	19.1	11.7
Cc1ccc(OCC(=O)Nc2ccc(NC(=O)c3ccco3)cc2)c(C)c1	-63.9	4.5	29.3*	-0.9	-166.4
Cc1ccc(-c2nc(C3CCCN(S(=O)(=O)c4ccc(Cl)s4)C3)no2)cc1 (centres undefined)	-3.0	0.3	.	.	-3.0
CC(=O)c1ccc(NC(=O)CCC(=O)OCC(=O)c2cccc([N+](=O)[O-])c2)cc1	.	.	62.1*	-1.0	.
N#Cc1ccccc1N1CCN(S(=O)(=O)c2ccc3c(c2)CCC(=O)N3)CC1	-4.2	0.2	.	.	-21.8
O=C1CC(SC(=Nc2ccccc2)Nc2ccccc2)C(=O)N1c1cccc(Cl)c1 (centres undefined)	2.2	0.6	10.1*	28.5	8.0
Cc1c(C(=O)N/N=C/c2cccs2)nnn1-c1nonc1N	3.4	0.0	10.3*	-2.1	-69.2
Cc1oc2c(C)c3oc(=O)c(CCC(=O)NCCCn4ccnc4)c(C)c3cc2c1C	-108.0	-0.6	-1.9	-10.8	-358.6
COc1ccc(C2CC(=O)C(c3ccc(C(N)=O)cc3)=CN2Cc2ccccc2)cc1 (centres undefined)	-3.7	1.1	.	.	-21.6
CCn1c2ccccc2c2cc(NC(=O)COC(=O)c3cc(S(N)(=O)=O)c(Cl)cc3Cl)ccc21	-3.9	-0.3	13.8*	9.1	-3.5
COC(=O)[C@@]12CCCCC=C1N(CCc1ccc(Cl)cc1)C(=O)[C@H]2CC(=O)NCC1CCCCC1	0.5	0.0	.	.	4.6
Cc1cccc(S(=O)(=O)c2c(N)n(/N=C/c3cccnc3)c3nc4ccccc4nc23)c1	-0.6	-0.6	44.7*	-4.5	-4.9
Cc1cccc(S(=O)(=O)c2c(N)n(-c3ccccc3)c3nc4ccccc4nc23)c1	-72.2	-2.8	11.5*	10.7	-273.4
COc1ccc(S[C@]2(C(=O)N3CCN(C(C)=O)CC3)CC(=O)N(C(=O)c3ccccc3)[C@@H]2c2ccc(OC)cc2)cc1	-3.8	0.2	.	.	-4.9
COC(=O)[C@]12C[C@H](CC(=O)N3CCCCC3)C(=O)N(Cc3ccco3)C1=C[C@H](COCc1ccccc1)O[C@@H]2C	-0.1	0.2	.	.	6.5
Cc1ccccc1CC(=O)Nc1nnc(-c2cccnc2)s1	-3.4	-0.8	.	.	-11.9
O=C(Nc1cccc(Cl)c1)Nc1ccc2c(c1)C(=O)OC2	2.5	0.0	30.7*	-3.1	2.1
Cc1cccc(N2C(=O)N3[C@H](c4ccc(Cl)cc4)[C@@H]4C(=O)N(C5CCCCC5)C(=O)[C@@H]4[C@]3(Cc3ccc(Cl)cc3)C2=O)c1	.	.	21.1*	94.5*	.
Cc1cnn(-c2ccccc2)c1NC(=O)COCc1ccccc1	1.4	0.3	.	.	4.4
COc1ccc(NS(=O)(=O)c2cccc(NC(=O)CCC(=O)c3cccs3)c2)cc1	1.9	0.2	-3.0	-1.3	8.9
Cc1ccc(C)c(S(=O)(=O)NC(C)C(=O)Nc2ccc(-c3nc4ccccc4s3)cc2)c1 (centres undefined)	-62.9	-0.1	24.8*	14.4	-187.6
CN(Cc1c(C(=O)N/N=C/c2cccc(F)c2)nnn1-c1nonc1N)c1ccccc1	4.8	0.2	36.8*	11.7	12.4
O=C(Cc1ccccc1)Nc1nc(-c2cccc([N+](=O)[O-])c2)cs1	-0.8	-0.3	-2.9	22.5	-8.8
Cc1ccc(S(=O)(=O)NCC2CCN(C(=O)C(=O)c3cc4ccccc4o3)CC2)cc1	2.4	-0.1	.	.	2.9
COc1ccc(NC(=O)CCC(=O)NCCO)cc1	-0.3	-0.6	-0.4	-0.7	0.1
O=c1c(-c2c(O)cc(O)c3c(=O)cc(-c4ccc(O)cc4)oc23)c(-c2ccc(O)cc2)oc2cc(O)cc(O)c12	1.9	0.6	26.6*	12.3	-7.9
